In PubChem BioAssay AID1159580 (chemical genetic matrix, 2015):
Hit rate of the full screen: of about 5,500 compounds, about 2,000 (36%) were called active. About 18% were inconclusive and are not listed. No stated cut-off is given here; in the data, active means normalized growth mostly below about 0.91 (no sharp cut-off); inconclusive means no clear call, values can overlap the other calls; inactive means mostly above about 0.92. The list shows a part of the results.

Experiment: chemical genetic growth profiling, strain panel (AID 1159580);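 further: tested at 20 µM; growth read once vehicle control cultures reached saturation at 30 °C; 1 = growth at the plate median or of vehicle wells; lower values mean less growth of the strain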
Conditions: S. cerevisiae deletion strains, growth OD

Measured: normalized growth

CC(CC(O)C1OC1(C)C)[C@@H]1CCC2(C)C3=CCC4C(C)(C)C(=O)CCC4(C)C3CC[C@@]12C (stereo partly specified)
inactive: locus YAL021C, strain ccr4, active compounds read low 0.986 | locus YAL026C, strain drs2, active compounds read low 0.997 | locus YAL030W, strain snc1, active compounds read low 1 | locus YBL061C, strain skt5, active compounds read low 1.02 | locus YBR009C, strain hhf1, active compounds read low 0.979 | locus YBR021W, strain FUR4, active compounds read low 0.993 | locus YBR023C, strain chs3, active compounds read low 1.01 | locus YBR171W, strain sec66, active compounds read low 0.999 | locus YBR229C, strain ROT2, active compounds read low 1.03 | locus YBR231C, strain swc5, active compounds read low 1.04 | locus YBR279W, strain paf1, active compounds read low 0.999 | locus YCL011C, strain gbp2, active compounds read low 1.01 | locus YCL016C, strain dcc1, active compounds read low 0.994 | locus YCL029C, strain bik1, active compounds read low 1.03 | locus YCL061C, strain MRC1, active compounds read low 0.994 | locus YCL069W, strain vba3, active compounds read low 0.995 | locus YCR088W, strain abp1, active compounds read low 1.01 | locus YDL005C, strain med2, active compounds read low 1.01 | locus YDL035C, strain GPR1, active compounds read low 0.952 | locus YDL040C, strain nat1, active compounds read low 1 | locus YDL074C, strain BRE1, active compounds read low 1.02 | locus YDL101C, strain DUN1, active compounds read low 1.04 | locus YDL134C, strain PPH21, active compounds read low 1.03 | locus YDL185W, strain tfp1, active compounds read low 1.03 | locus YDL192W, strain arf1, active compounds read low 1.03 | locus YDR001C, strain nth1, active compounds read low 0.984 | locus YDR069C, strain doa4, active compounds read low 1 | locus YDR101C, strain arx1, active compounds read low 1.02 | locus YDR159W, strain sac3, active compounds read low 1.01 | locus YDR162C, strain NBP2, active compounds read low 1.04 | locus YDR195W, strain ref2 0.971 | locus YDR297W, strain sur2, active compounds read low 1 | locus YDR318W, strain mcm21, active compounds read low 1.04 | locus YDR334W, strain swr1, active compounds read low 0.997 | locus YDR335W, strain msn5, active compounds read low 0.993 | locus YDR388W, active compounds read low 1.03 | locus YDR392W, strain spt3, active compounds read low 1.02 | locus YDR502C, strain sam2, active compounds read low 1.03 | locus YEL003W, strain gim4, active compounds read low 1.01 | locus YEL037C, strain rad23, active compounds read low 1 | locus YEL061C, strain CIN8 (second series), active compounds read low 1 | locus YER015W, strain faa2, active compounds read low 1 | locus YER016W, strain bim1, active compounds read low 1 | locus YER110C, active compounds read low 1.03 | locus YER111C, strain swi4, active compounds read low 1.02 | locus YER155C, strain BEM2 (second series), active compounds read low 1.04 | locus YER155C, strain BEM2, active compounds read low 1.04 | locus YER167W, strain BCK2, active compounds read low 1.05 | locus YFR010W, strain ubp6, active compounds read low 0.997 | locus YGL078C, strain dbp3, active compounds read low 1.01 | locus YGL086W, strain mad1, active compounds read low 1.05 | locus YGL167C, strain pmr1, active compounds read low 0.999 | locus YGL173C, strain kem1, active compounds read low 1 | locus YGL227W, strain vid30, active compounds read low 0.998 | locus YGL240W, strain doc1, active compounds read low 1.02 | locus YGL248W, strain PDE1, active compounds read low 1.03 | locus YGL253W, strain hxk2, active compounds read low 0.994 | locus YGR135W, strain pre9, active compounds read low 1.04 | locus YGR229C, strain SMI1, active compounds read low 1.08 | locus YGR252W, strain gcn5, active compounds read low 1.17 | locus YHR013C, strain ard1, active compounds read low 1.03 | locus YHR027C, strain rpn1, active compounds read low 1 | locus YHR030C, strain SLT2, active compounds read low 1.03 | locus YHR079C, strain IRE1 (second series), active compounds read low 1.03 | locus YHR094C, strain hxt1, active compounds read low 1.04 | locus YHR129C, strain ARP1, active compounds read low 1.04 | locus YHR142W, strain chs7, active compounds read low 1 | locus YHR200W, strain rpn10, active compounds read low 1.03 | locus YIL066C, strain RNR3, active compounds read low 1.01 | locus YIL073C, strain SPO22, active compounds read low 1.1 | locus YIL125W, strain kgd1, active compounds read low 1.03 | locus YIR030C, strain dcg1, active compounds read low 1.03 | locus YJL092W, strain hpr5, active compounds read low 1 | locus YJL095W, strain BCK1 (second series), active compounds read low 1 | locus YJL095W, strain BCK1, active compounds read low 1.05 | locus YJL115W, strain asf1, active compounds read low 0.992 | locus YJL129C, strain trk1, active compounds read low 0.993 | locus YJL134W, strain LCB3, active compounds read low 1.04 | locus YJL154C, strain vps35, active compounds read low 1 | locus YJL164C, strain tpk1, active compounds read low 0.966
active: locus YDR137W, strain rgp1, active compounds read low 0.831
